ChEMBL document CHEMBL3433997, “St. Jude Leishmania screening dataset” (2016)

Columns and labels:
Type in all cases: functional
[1] = target: Solute carrier family 2, facilitated glucose transporter member 1 (Homo sapiens) (UniProt P11166); experiment: ST_JUDE_LEISH: Cytotoxicity at 2uM final concentration against transgenic Leishmania Mexicana promastigotes LmGLUT1 that are glucose transport deficient and complemented with the human glucose transporter GLUT1. Activity is measured by DNA content using SYBR green in vitro
[2] = target: Hexose transporter 1 (Plasmodium falciparum) (UniProt O97467); experiment: ST_JUDE_LEISH: Cytotoxicity at 2uM final concentration against transgenic Leishmania Mexicana promastigotes LmPfHT that are glucose transport deficient and complemented with the Plasmodium falciparum hexose transporter. Activity is measured by DNA content using SYBR green in vitro
[3] = target: Glucose transporter (Leishmania mexicana) (UniProt O61059); experiment: ST_JUDE_LEISH: Cytotoxicity at 2uM final concentration against transgenic Leishmania Mexicana promastigotes LmGT2 that are glucose transport deficient and complemented with the L. Mexicana glucose transporter 2. Activity is measured by DNA content using SYBR green in vitro

Chain of Solute carrier family 2, facilitated glucose transporter member 1 (Homo sapiens) (P11166 whole entry): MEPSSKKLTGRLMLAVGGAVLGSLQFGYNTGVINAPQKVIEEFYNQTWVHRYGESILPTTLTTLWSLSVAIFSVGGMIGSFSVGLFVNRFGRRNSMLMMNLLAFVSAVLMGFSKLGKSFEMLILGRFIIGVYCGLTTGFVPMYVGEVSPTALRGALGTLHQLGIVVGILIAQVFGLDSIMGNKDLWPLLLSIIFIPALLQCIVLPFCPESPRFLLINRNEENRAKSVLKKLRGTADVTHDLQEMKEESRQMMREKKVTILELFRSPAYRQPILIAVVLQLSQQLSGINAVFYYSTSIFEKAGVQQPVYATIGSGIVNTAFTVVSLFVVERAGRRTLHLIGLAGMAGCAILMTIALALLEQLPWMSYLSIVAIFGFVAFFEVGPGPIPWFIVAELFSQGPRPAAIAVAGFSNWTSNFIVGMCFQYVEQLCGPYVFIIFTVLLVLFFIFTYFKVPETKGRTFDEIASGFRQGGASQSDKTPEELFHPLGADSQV

Compound | inhibition [1] [%] | inhibition [2] [%] | inhibition [3] [%]
CNCc1cccc2nc(-c3csc(Cc4cc(Cl)ccc4OCC(C)C)n3)[nH]c12 | -0.53 | 0.5 | -0.08
O=C(Cc1ccc[n+]([O-])c1)Nc1ccc(-c2cccc(-c3nc4cc(C(F)(F)F)ccc4[nH]3)c2)cc1 | 1.49 | 1.61 | -0.42
O=C(C=Cc1ccc(Cl)c(Cl)c1)NCCCCCN1CCCC(CCCNS(=O)(=O)c2cccc(C(F)(F)F)c2)C1 (stereo unspecified) | 0.93 | -0.07 | 2.4
Cc1onc(-c2ccccc2)c1-c1nc(NC2CCCC(C)C2)no1 (stereo unspecified) | 2.36 | -1.49 | 3.54
COc1ccc2nccc(N(C)CC3(O)CCN(CCc4ccc5c(c4)OCCO5)CC3)c2n1 | 0.49 | 0.73 | 2.16
Nc1nc(N)c2cc(S(=O)(=O)c3ccc4ccccc4c3)ccc2n1 | 10.7 | 18.4 | 8.89
O=C1Nc2ccccc2/C1=N/NC(=S)N1CCOCC1 | -0.69 | -0.87 | 0.09
CCc1c[nH]c2c(N3CCCC3=O)cc(C(=O)N[C@@H](Cc3ccccc3)[C@H](O)CNC(C)(C)c3cccc(C(F)(F)F)c3)cc12 | -1.29 | -2.43 | -0.27
OC(CN1CCN(Cc2ccccc2)CC1)Cn1c(-c2ccccc2)c(-c2ccccc2)c2ccccc21 (stereo unspecified) | 2.91 | 3.3 | 2.72
COC(=O)C(Cc1ccccc1)NC(=O)NC1CCN(c2ccnc(Nc3ccc(F)cc3)n2)C1 (stereo unspecified) | 1.44 | 0.86 | 3.07
CCN(CC)CCN(Cc1ccc(-c2ccc(C(F)(F)F)cc2)cc1)C(=O)Cn1c(CCc2cccc(F)c2F)nc(=O)c2ccc(C)cc21 | 0.88 | 1.15 | 0.22
COc1cccc2c(N/N=C/c3ccccc3[N+](=O)[O-])ccnc12 | 4.82 | 5.71 | 3.87
COCCn1c(Sc2ncnc3sccc23)nc2ccccc21 | 0.98 | 2.13 | 1.8
COc1ccc2nc(Nc3nc(-c4ccccn4)cs3)sc2c1 | 11.7 | 16 | 5.62
COC(=O)c1cc(C(O)CNC(C)CCc2cccc(F)c2)ccc1O (stereo unspecified) | 2.72 | 2.7 | 2.89
CCOC(=O)c1nc(-c2ccc(Cl)cc2)[nH]c1NC(=S)NCCCN1CCOCC1 | -0.48 | 1.52 | -2.41

Compound | inhibition [1] [%] | inhibition [2] [%] | inhibition [3] [%]
COc1ccc(NC(=O)[C@H](Cc2ccccc2)Nc2cc(C)nc(NCC3CCCCC3)n2)cc1 | 1.62 | 2.59 | 0.65
CCc1c(C)nc(-n2nc(C)cc2NC(=O)c2ccc(OC)cc2OC)[nH]c1=O | 30.4 | 31.7 | 8.75
Cc1cc(O)c2c(c1)OC(C)(C)C=C2C1=CCN(Cc2ccccc2)CC1 | 5.82 | 6.87 | 5.88
Cc1ccoc1C(=O)Nc1cccc(-c2cccc(-c3nc4cccc(C)c4[nH]3)c2)c1 | 7.85 | 5.09 | 4.05
COc1ccccc1N(C)CCNc1cc(C)nc(Nc2ccccc2)n1 | 11.5 | 8.65 | 5.05
CC1(C)N=C(N)N=C(N)N1OCCCOc1cc(Cl)c(Cl)cc1Cl | 3.4 | 4.05 | 2.71
O=C(c1ccc(-c2ccc(-c3nc4ccccc4[nH]3)s2)cc1)N1CCCCC1CN1CCC(O)C1 (stereo unspecified) | 3.07 | 2.95 | 4.01
CCNc1cc(C(=O)N[C@@H](Cc2ccccc2)[C@H](O)CNC23CCC(CC2)C3)cc(N2CCCCS2(=O)=O)c1 | 0.79 | -1.58 | 3.19
COc1cccc(C(=O)Nc2ccc(S(=O)(=O)c3cc4c(cc3OC)CCN(C)CC4)cc2)c1 | 1.6 | -0.4 | 1.23
CC(=O)Nc1ccc(C(=O)Nc2cccc(-c3ccc(-c4nc5ccccc5[nH]4)s3)c2)cn1 | 4.38 | 1.07 | 5.88
CCC[C@@H]([C@@H](CC1CCC(C)CC1)C(=O)N[C@@H](CO)C(=O)Nc1nccs1)N(O)C=O (stereo partly specified) | 1.25 | 2.18 | 1.54
Cc1noc(C)c1CN1Cc2ccccc2OC2(CCN(Cc3c[nH]c4cnccc34)CC2)C1 | -0.38 | -0.56 | 2.32
Cc1ccc(F)c(CN2CCC(N3CC(c4ccccc4)(c4ccccc4)OC3=O)CC2)c1Cl | 10.4 | 9.52 | 9.68
CCCCCCNC(=O)C1Cc2c([nH]c3cc(Cl)ccc23)C2(CCN(Cc3ccccc3)CC2)N1 (stereo unspecified) | 7.27 | 5.97 | 5.18
Cc1cccc(CN2CCN(c3ncc(C(=O)NC4CC4)cc3Cl)CC2)c1 | 4.67 | 2.14 | 2.71
Cc1ccc(Nc2nc3cc(N(C)c4ccnc(Nc5cccc(CS(C)(=O)=O)c5)n4)ccc3o2)cc1 | 5.07 | 4.21 | 4.65
